Measurements from PubChem BioAssay AID463173 (ICCB-Longwood Screening Facility, Harvard Medical School, 2010).
About 4,300 (8.3%) of roughly 52,000 compounds were called active. This excerpt belongs to a sample that is enriched for actives. A number with no mark means an inactive call. Rule as the data show it: active = survival mostly below about 52% (no sharp cut-off); inactive = mostly above about 56%.

The compounds below were run on DeltatarO mutant (assay: growth inhibition of S. aureus wild type versus tarO mutant, primary screen, teichoic acid synthesis inhibitors, RN4220, OD600 (AID 463173)). Settings: OD600, 18 h, active compounds read low, screened at 18.75 µg/mL (by protocol).

Compound | survival
COc1ccc(NC(=O)/C(C#N)=C/c2ccc(OCc3cc(=O)n4nc(C)sc4n3)cc2)cc1 | 61%
CN(Cc1ccccc1)C(=O)C1CCN(S(C)(=O)=O)CC1 | 80%
Cc1cc(N2CCN(C)CC2)nc2ccc(NC(=O)Nc3ccc(F)cc3F)cc12 | 73%
CCOC(=O)c1ccc(N2C(=O)c3n[nH]c(-c4ccco4)c3C2c2ccc(O)c(OCC)c2)cc1 (stereo not given) | 69%
COc1ccccc1C(=O)NC(=O)Nc1ccc(-n2nc(C(F)(F)F)cc2C(F)(F)F)cc1 | 59%
Cc1ccc(CSCCC(=O)NCc2ccc(F)cc2Cl)cc1 | 118%
O=C(NCc1ccccc1)c1cc2sccc2n1Cc1ccc(F)cc1 | 88%
Oc1c(C(c2ccccc2F)N2CCOCC2)sc2nc(-c3ccco3)nn12 (stereo not given) | 80%
Cc1sc(NC(=O)C2c3ccccc3Oc3ccccc32)c(C(=O)OC(C)C)c1C | 59%
CCc1ccc(NC(=O)c2cc(S(=O)(=O)N3CCCCC3)c[nH]2)cc1 | 105%
COc1ccc(-c2nc(SCC(=O)NCC3CCCO3)c(-c3ccc(C)cc3)[nH]2)cc1OC (stereo not given) | 66%
O=C(Cn1c(=O)nc(-c2ccccc2)c2ccccc21)Nc1ccc(Cl)cc1F | 73%
Cc1ccc(NC(=O)c2sc3ncn(Cc4cccc(F)c4)c(=O)c3c2C)c(Br)c1 | 87%
Oc1ccc(Nc2ncnc3ccccc23)cc1 | 77%
C=CCNCc1cccn1-c1ccccc1 | 76%
COc1cccc(Nc2nnc(-c3cc4ccc(O)cc4oc3=O)s2)c1 | 85%
Cc1cccc(C)c1Nc1c(-c2ccccn2)nc2c(C)cccn12 | 51%
CCC(C)NC(=O)CSc1nc2cc3c(cc2c(=O)n1CCCCCC(=O)NCc1ccc2c(c1)OCO2)OCO3 (stereo not given) | 84%
Cc1cc(F)ccc1S(=O)(=O)Nc1cc2c(C(=O)O)c(C)oc2c2ccccc12 | 39% (active)
Cc1cccc(NC(=O)CCn2cnnn2)c1 | 79%
O=C(NCc1ccccc1Cl)c1cnc2sc(N3CCOCC3)nn2c1=O | 71%
Clc1ccc(Nc2c(-c3ccccc3Cl)nc3ccc(Cl)cn23)cc1 | 45%
COc1ccc(CNC(=O)CSc2ncc(S(=O)(=O)c3ccc(C)c(Cl)c3)c(=O)[nH]2)cc1 | 80%
Cc1ccc(NC(=O)/C(C#N)=C/c2ccc(C)o2)cc1 | 79%

Compound | survival
COc1ccc(-c2cc(C(F)(F)F)nc(NCc3ccc(Cl)cc3)n2)cc1 | 3% (active)
O=S(=O)(c1ccccc1)N1CCCC(c2nc(-c3cccs3)no2)C1 (stereo not given) | 67%
COc1cccc(CNc2nc3c(-c4ccccc4)nnn3c3ccccc23)c1 | 84%
CCn1c(SCC(=O)Nc2ccc(C)c(C)c2)nnc1-c1nonc1NC(C)=O | 110%
CCOc1ccc(CNC(=O)c2ccc3nc(C(C)C)oc3c2)cc1 | 76%
CCN(CC)C(=O)Cn1cc(C(=O)C(C)C)c2ccccc21 | 87%
CC(=O)c1ccc(NC(=O)c2cc(-c3ccc4c(c3)OCO4)on2)cc1 | 67%
COc1ccc(-n2c(SCc3nc(-c4ccc(Cl)cc4)no3)nnc2-c2ccncc2)cc1 | 49% (active)
CCOC(=O)c1cc2c(=O)n3ccccc3nc2n(CCCOC)c1=NC(=O)c1c(-c2c(F)cccc2Cl)noc1C | 54%
COc1ccc(C2CC(=O)c3c([nH]c(C(=O)OC4CCCCCC4)c3C)C2)cc1OC (stereo not given) | 81%
O=C(CN1C(=O)CCn2nc(-c3ccccc3)cc21)NCc1ccc(Cl)cc1 | 0% (active)
COc1ccccc1CNC(=O)c1cccn1-c1nnc(N2CCCC2)s1 | 92%
O=C(O)Cc1ccc(NC2(c3ccccc3)C(=O)c3ccccc3C2=O)cc1 | 73%
CCOC(=O)C(CC)Sc1ncnc2sc3c(c12)CCCC3 (stereo not given) | -7% (active)
Cn1c(CNc2ccc(Cl)cc2)nnc1SCc1ccc(Cl)cc1 | 68%
CC(Oc1ccccc1)C(=O)Nc1nnc(S(=O)(=O)N2CCCCCC2)s1 (stereo not given) | 50%
COc1ccc2c(c1)c1c(c(=O)n(-c3ccc(F)c(Cl)c3)c(=O)n1CC(N)=O)n2C | 96%
CC[N+](C)(C)Cc1ccco1 | 80%
CCS(=O)(=O)N1CCc2cc(C(=O)Nc3cccc(NC(C)=O)c3)ccc21 | 42% (active)
COCCNC(=O)CSc1nc(-c2ccc(C)cc2)[nH]c1-c1ccc(OC)cc1 | 84%
Cc1ccccc1NC(=O)c1oc2c(c1C)-c1nn(Cc3cccc(Cl)c3)cc1CC2 | 35% (active)
O=C(Nc1nnc(S(=O)(=O)Nc2ccccc2)s1)C1CCCCC1 | 31% (active)
CSc1ccc(CCNC(=O)c2cnc3c(C)cccn3c2=O)cc1 | 89%
COc1ccc(OC)c(-c2cc(C(=O)Nc3cnn(Cc4ccc(Cl)cc4Cl)c3)no2)c1 | 64%

Compound | survival
COc1ccc(N2C(=O)CS(=O)(=O)C23C(=O)N(Cc2ccccc2F)c2ccccc23)cc1Cl (stereo not given) | 75%
COCCNC(=O)Cn1nc(C)c2c(C)n(-c3ccc(C)cc3)nc2c1=O | 135%
CCN(CC)CCNC(=O)Cn1nc(C)c2c(C)n(-c3ccccc3)nc2c1=O | 70%
CCc1ccccc1N(CC)C(=O)c1cc2c(s1)-c1ccccc1SC2 | -1% (active)
Cc1cccc(NC(c2ccccc2C)c2ccc3ccc(C)nc3c2O)n1 (stereo not given) | 0% (active)
CCCCOC(=O)c1ccc(NS(=O)(=O)c2c(C)nc3scc(C)n3c2=O)cc1 | 43% (active)
Cc1ccc2nc(Cl)c3cc(C(=O)NC4CCC(C)CC4)sc3c2c1 (stereo not given) | 57%
Cc1cccc(NC(=O)C2CCCN(S(=O)(=O)c3c(C)noc3/C=C/N(C)C)C2)c1C (stereo not given) | 84%
CCOc1ccc(C(=O)c2oc3ccccc3c2NC(=O)Cc2coc3cc(C)cc(C)c23)cc1 | 100%
COc1cccc2sc(N(Cc3cccnc3)C(=O)c3ccc4c(c3)OCCO4)nc12 | 72%
Cc1cc(C)nc(SCC(=O)Nc2ccc(N3CCOCC3)cc2)n1 | 82%
Cn1c(=O)c2c(nc(N3CCOCC3)n2Cc2cccc(Br)c2)n(C)c1=O | 80%
Cc1cccc(C(=O)OCc2cc(=O)n3nc(-c4cccs4)sc3n2)c1 | 101%
Cc1cccc(NC(=O)c2c(NC(=O)c3cccs3)sc3c2CCC(C)C3)c1 (stereo not given) | 60%
Cc1ccc(C(=O)Nc2c(C(=O)NC(C)(C)C)oc3ccccc23)cc1 | 32% (active)
O=C(CSc1cn(CCNC(=O)c2c(F)cccc2F)c2ccccc12)Nc1ccccc1F | 55%
Cc1ccc(NC(=O)c2cnc(SCC(=O)N3CCCc4ccccc43)n(C)c2=O)cc1C | 85%
COc1cccc(Oc2nc(C)nc3c2oc2ccccc23)c1 | 25% (active)
C=CCc1c(C)nc2nc(SCC(=O)Nc3ccc(C)c(C)c3)nn2c1C | 75%
Cc1c(C(=O)NCCc2ccccc2)cccc1-n1cnc2cccnc21 | 75%
Cc1ccc(C(=O)Nc2nc(-c3nnn(-c4cccc(Cl)c4C)c3C)ns2)cc1C | 124%
CCN1CCN(Cc2c(C)[nH]c3c(C)cc(C)cc3c2=O)CC1 | 59%
CC(C)c1nnc(N2C(=O)c3oc4ccccc4c(=O)c3C2c2ccccc2F)s1 (stereo not given) | 64%
COc1cc(/C=C(\C#N)c2nc3ccccc3[nH]2)ccc1OCc1ccc(F)cc1 | 70%

Compound | survival
COc1ccc(OCC(=O)OCc2cc(=O)n3nc(C4CC4)sc3n2)cc1 | 61%
Cc1cc(=O)n(Cc2ccccc2)c2c1c(C)nn2-c1ccccc1 | 89%
CC(C)CCn1c(=O)c2sccc2n2c(CCCC(=O)NCCc3ccccc3)nnc12 | 68%
Cc1ccc(NC(=O)CSc2nc(C)c(Cc3ccccc3)c(=O)[nH]2)cc1 | 48%
O=C(c1ccc(F)cc1F)N1CCC(c2noc(-c3ccc(S(=O)(=O)N4CCCC4)cc3)n2)CC1 | 97%
Cc1ccc(CNCc2ccc3c(c2)n(C)c(=O)n3C)cc1 | 92%
Cc1cc2c(cc3c(SCc4cccc(F)c4)nnc(C)n32)o1 | 68%
CCOc1ccc(NC(=O)CSc2nnc(-c3ccncc3)n2-c2ccccc2)cc1 | 122%
CCOCCCn1c(SCC(=O)Nc2ccc(OC)cc2OC)nc2ccccc2c1=O | 89%
O=C(c1cnc2c(c1)COc1ccc(Cl)cc1-2)c1ccccc1O | 105%
CC(C)Oc1ccc(CNC(=O)c2ccc(NC(=O)N3CCSc4ncccc43)cc2)cc1 | 6% (active)
COc1ccccc1C(=O)Nc1ccc(C(=O)OCc2cc(=O)n3c4c(sc3n2)CCCC4)cc1 | 37% (active)
Cc1ccc(C)c(NC(=O)c2cnc(N3CCCC3)nc2C)c1 | 94%
Cc1cccc(NC(=O)CSc2nc(C)c(Cc3ccccc3)c(=O)[nH]2)c1 | 18% (active)
COc1ccc(OC)c(CCNC(=O)C(C)n2c(C)c3cnn(-c4ccccc4)c(=O)c3c2C)c1 (stereo not given) | 82%
CCC1=Nc2cc(C(=O)N3CCC(C)CC3)ccc2Sc2ccc(C)cc21 | -4% (active)
CSc1ccc(CCNC(=O)Cn2ncc3c(=O)oc4ccc(C)cc4c32)cc1 | 89%
CC(C(=O)Nc1cccc(N)c1)n1nnc2ccccc21 (stereo not given) | 65%
CCCCCN1C(C(=O)c2ccccc2)=C(OC(=O)CC)c2ccccc2S1(=O)=O | -4% (active)
CN(C)c1oc(-c2ccc(COc3ccccc3)o2)nc1C#N | 39% (active)
COC(=O)c1ccccc1NC(=O)Nc1cccc(OCc2cc(=O)n3cccc(C)c3n2)c1 | 134%
Cc1ccc(C)c(N2CCN(C(=O)c3ccc4c(Cl)c5c(nc4c3)CCCC5)CC2)c1 | 98%
CCN(c1ccccc1C)S(=O)(=O)c1nnc(NC(=O)c2ccc(OC)c(OC)c2)s1 | 40% (active)
